Over roughly 33,000 sequences, “E-score (-0.5 to 0.5)” has its median near -0.017; the highest 2% begin near 0.3. Only a selection was taken, and the highest values are over-represented in it overall.
Biological target: T1, Sut1 (UniProt P53032)
T1 sequence: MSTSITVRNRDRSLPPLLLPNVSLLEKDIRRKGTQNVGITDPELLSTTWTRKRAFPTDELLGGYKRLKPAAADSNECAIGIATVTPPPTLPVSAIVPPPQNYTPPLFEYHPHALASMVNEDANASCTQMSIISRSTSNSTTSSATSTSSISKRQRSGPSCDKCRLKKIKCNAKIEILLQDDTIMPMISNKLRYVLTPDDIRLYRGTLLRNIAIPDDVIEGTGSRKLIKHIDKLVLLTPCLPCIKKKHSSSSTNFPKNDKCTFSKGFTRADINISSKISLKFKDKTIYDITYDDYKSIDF
Experiment: PBM E-score (8-mer binding enrichment) (E-score (-0.5 to 0.5)); higher = stronger / more preferred TF binding
Details: protein concentration: 200 nM; construct: GST-full length
Method: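 Universal 'all 10-mer' protein binding microarrays (Agilent AMADID 015681) probed with GST-tagged S. cerevisiae TFs (full-length or DBD) made by in vitro transcription/translation (PURExpress), about 100-200 nM. Bound TF was detected with fluorescent anti-GST. Each ungapped 8-mer (which stands for itself and its reverse complement) is scored by the PBM enrichment score (E-score), a modified Wilcoxon-Mann-Whitney statistic from -0.5 to +0.5, computed with the Universal PBM Analysis Suite. Scale: above 0.35 generally sequence-specific binding.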

Sequence	PBM E-score
ACCGGACC	0.364
CACTCCAC	-0.0759
CGGACTAA	0.454
CGGAAATC	0.212
GAATATGA	0.0941
AGTTTTTA	0.175
GGAAAATA	0.226
AACTTAAG	0.132
CCCGAAGG	-0.0908
AGCAGAAA	0.175
GTGTCCGA	0.149
ATTAAAGA	0.311
AACGGAGC	0.231
GTCCCGCA	-0.159
CGCTCCAC	-0.012
TGCCTAAA	-0.00993
AGGCTCCC	-0.0884
CCAAGAAA	0.241
AGAAATTC	0.126
ACTCCGTA	0.478
ATTCGGGC	-0.0696
ACCCGCCT	-0.184
AGAAATTA	0.335
CCACGGAC	0.202
GGTTAACA	0.0261

Sequence	PBM E-score
GGCTCCAA	0.00981
AAAATGAA	0.0412
CAGTCCAG	-0.325
AGCCCATC	-0.23
AGCATACA	0.187
ACAACTCC	0.431
GCTCGATA	-0.105
ACCAACCC	-0.212
AATTCCGT	0.317
GTCACCAA	-0.0973
CCATCAGA	-0.213
TACAAATA	0.303
CAATTCAA	0.0614
GACACCGC	-0.0517
AAGATAAA	0.199
ACGCGGAT	0.0724
GTTTCCAA	0.0451
GATGGAGA	0.0416
CATTGATA	0.139
ACCGAGCA	0.205
AAAACTAG	0.0495
CAACCTAC	0.0861
CTGGTTTA	-0.0882
AGAACTCG	-0.03
AAGTCTAC	0.004

Sequence	PBM E-score
CGCCCGAA	-0.101
CCAACTCC	0.387
AGTTCGGC	0.126
GAGCTATC	-0.0645
CACCGTTA	0.0406
GTTTTAAA	0.296
GAATCGGA	0.376
CATGCAGA	-0.15
CACATCGA	-0.0466
ACGGTGCC	-0.0952
ACAGGACC	-0.108
AGTTAGCC	0.177
GATCGGGC	-0.0436
GCGCTAGC	-0.26
CCGGAACG	0.202
AGGTCCGA	0.457
ACAGATAT	0.0244
AGTAATTG	0.0745
GGGCGAAA	0.0444
ATTATATC	0.262
AATCGGAG	0.396
CCCGTAGA	-0.245
TATATTAA	0.315
GTAATTCA	0.182
AATATACA	0.29

Sequence	PBM E-score
GAGTTGTA	0.317
CTCTCGGA	0.32
CGGAGCGA	0.325
ATACTATC	0.202
AATTATTG	0.173
CTCCGGGA	0.436
ATGCAATC	0.102
ACCACTCA	-0.156
CCGCGACC	-0.177
CCGGAAAG	0.276
CTAACGGC	0.0477
AACGGACC	0.191
AATCCGAA	0.159
AGTTTAAT	0.069
AAACCGGA	0.309
AGCTATAG	-0.136
ATTTCTTA	0.0841
CGCTCGGA	0.29
TGATCGCA	-0.221
CCACCCAG	-0.129
TGAATACA	0.241
AGATTAAA	0.324
AAGACTTC	-0.196
CGGGGCTC	0.0261
ATTCGGAC	0.455

Sequence	PBM E-score
TACTATAA	0.306
AAAACGGA	0.244
AAATTAAC	0.236
ATTATAAA	0.275
AGAGCGGA	0.318
CGCAATGA	-0.0747
AAATAATC	0.235
GTTTCGGA	0.334
AAGCCTAG	-0.183
CAGCTTGG	0.0282
ATTTCGGA	0.396
AGAAGCCC	0.167
GGCCGAGA	0.0849
AATTAAAG	0.198
ATCGGAGG	0.0998
GACATCGC	-0.0981
AGAGTCTG	-0.236
AAGATCAA	0.0587
CATACTCC	0.325
GGGAGAAC	-0.0542
ATTGTATG	0.175
GTGTTTCA	0.0164
ACCCCGGG	0.347
ACGCGTCG	0.174
AAATCGGA	0.397

Sequence	PBM E-score
ATCTTATC	0.154
ACCAACCG	0.0755
CTTTTGTA	0.259
ACCCACTC	0.00249
CTGAGCGA	-0.162
ATATTATG	0.362
CTCATCCA	-0.124
ATATCTCC	0.341
AATGTCCG	0.447
AGGAGCTA	-0.155
GGCTTTCA	0.0417
CATATTGG	0.112
ACTTGGTC	0.183
ATATAAAA	0.205
AGTTCTCC	0.0174
GCGGCCGA	-0.139
AGGACATC	0.0505
TAACTTAA	0.246
AACGGAAT	0.294
CGATGTCC	0.164
CACCGGAG	0.437
ATAATTAA	0.314
GCATTATA	0.118
CCTTCGGA	0.32
GCCGAGCC	-0.0648

Sequence	PBM E-score
GATAATAA	0.234
CATCGGAC	0.37
ATGCGGAG	0.259
AACCCGAT	-0.0428
CGGTACTC	-0.0748
TGGGAGAA	-0.07
AAGGTCCT	-0.239
ATACTGGA	0.122
CAATTCCA	-0.032
GGACCGTA	-0.172
AATTTTAT	0.317
CCCGTTAG	-0.0959
GTTGCGCA	-0.226
CACAGCAC	-0.205
CATACTCA	-0.0521
CGAGAATC	0.0357
GGACAGTA	0.184
CTCCGTCA	0.369
AAAGCCCG	0.208
CGGTTTAC	0.00822
ATATAGAG	0.0735
AATAATAT	0.346
ACGGATAA	0.103
CCTGATTC	-0.00501
CAGCCTAC	-0.0545

Sequence	PBM E-score
CGGACCTC	0.411
CCAAATCC	0.0309
GACCCGTC	-0.239
ATCACCTA	-0.13
AGAATACA	0.117
GAAATTGC	-0.0449
ACTATGGG	-0.155
AATATAAA	0.315
CCCGGACA	0.354
CGTGACCC	-0.111
ACGGTCGA	-0.135
CCCTTCAA	-0.068
AAAAGTCC	0.394
CTAACTAG	0.302
ACCATCGA	-0.151
GAACCGGC	-0.0738
ATCTCTCC	-0.0902
CCGCCTAG	-0.166
AGTGCTCA	-0.105
CAGAAATC	0.0914
ACGGAGGA	0.0201
CGGGAGCA	-0.0121
TCGGCCGA	0.323
AGCCGGAT	0.125
ACTAAGTC	0.0911

Sequence	PBM E-score
ATCAAGAG	0.117
ATTCCGCG	0.18
ATTTCAAA	0.219
ACCCCGAG	0.382
CACTCACG	-0.0637
GGAGCGAA	0.0455
AGGTCGGA	0.316
CTAAGTCC	0.114
CAGCATTC	-0.193
CGTAATAA	0.0956
CGGATGCA	-0.0215
AGCTTAAC	0.0213
CGGTGCAA	-0.00847
CCACTCCG	0.444
CAAGATTA	0.132
TAGCCGGA	0.282
CATGTCTC	-0.0334
AGTCCGTC	0.424
CAGGAGTA	-0.157
CGAGTCCG	0.426
TGTCGGAA	0.218
AGGTCCAG	-0.0827
CTTATAAA	0.181
CGTACTCA	0.0162
CTCGTTAA	0.1

Sequence	PBM E-score
TAACCGCA	0.0567
ACTTATAG	0.0142
GGCTGGAC	-0.278
ATAACGGC	0.00713
AACGTCTT	-0.113
ACCAGCTG	-0.203
ATCTCCCA	-0.155
AATTTAAC	0.255
CCGGACAC	0.112
GACTCCAA	-0.0971
CACCCCGG	0.0471
AGGGGATC	-0.134
ATCGGACC	0.353
CGCCGGGC	0.00809
AATGTGCT	0.0947
GGGGCCAC	-0.304
GACCGGGA	-0.0471
GTGGATTA	0.0983
CAGGGAGC	-0.326
AGGGAGGG	-0.158
GCGTCCGA	-0.09
ACCCAACG	-0.0276
ACTCCCTG	-0.173
CTAATTTC	0.299
ATTCATAA	0.127

Sequence	PBM E-score
AGTACTCA	0.0483
CGATTCTA	-0.0107
AATCGGCA	0.107
AGGTCGAG	-0.257
GTTTAAAA	0.19
CTATAACA	0.0773
GAAGCTCA	-0.033
GACAACGC	-0.0716
GGACTTAA	0.326
ACGGAGCC	0.219
GCAACGGA	0.306
CGCGCAAC	-0.114
ATCCGGTA	0.135
TGGTTAAA	0.159
ACGTATAG	0.0316
CCGACCCA	0.0491
CGGAGTCC	0.486
CTAGCGGA	0.0881
AACCGAAT	0.099
ATGAGACA	-0.0116
GTCCGTTA	0.376
GTGACGAA	-0.0161
ACGTCTCA	-0.0462
ATTACTCA	0.162
AGGGGTTA	-0.273

Sequence	PBM E-score
AAGGAGTA	0.0607
GATCCGTA	-0.02
ATCATACA	0.314
CCCACTAG	-0.248
ACAATTTC	0.0702
ACGGAAAA	0.243
ACTCCGAC	0.489
GCATCGTA	-0.0143
TAACTCCA	0.143
CAGGAGTC	0.0824
AGGCCTTA	-0.127
AGCCCCAA	-0.358
GGTGTAGA	-0.149
ATCCGTGA	-0.119
ATTGACCG	0.0305
ATGCCGGG	-0.0609
CCTACTAC	-0.0856
GCAACTCC	0.299
GCCCGCAA	-0.0979
AACCGGAG	0.43
CCGGAACA	0.304
CCTCGGAG	0.446
GGGAATAC	-0.0577
AAAACAAA	0.312
TCTTTTCA	0.178

Sequence	PBM E-score
GAATGATA	0.259
GCGGAGCC	0.113
CGTGCAGA	-0.148
TATCTCGA	0.108
ACCGGAGA	0.43
ATTTTGCG	0.193
AGAACTCC	0.31
CGCCGAAG	0.0368
TACAATGA	0.153
GGACTTCA	0.321
GGACTTGA	0.339
ATTCCAAA	0.0401
ATTTAATA	0.265
CACTCCTC	-0.176
ACGCGGAA	0.112
CTCTATAA	0.186
ATCTGCAC	-0.145
CGTCCTTA	-0.176
CCCCGGGG	0.198
CTCCAAAG	0.0263
GACTCGCA	-0.0641
AGCGGACG	-0.118
ATGTCCCG	0.0332
TACTCGGA	0.324
CATCCACC	-0.0255

Sequence	PBM E-score
ATTGTCCC	-0.108
CATAGGGG	-0.348
ATCTCCCC	-0.285
AGCATTGA	-0.0961
AGATCGTC	-0.0781
ATTACATA	0.154
GAAATTAA	0.333
AAGCCGGA	0.331
CAAACTCG	-0.013
AACCCTAC	-0.287
GTATATAC	0.316
TGGCAGAA	-0.0838
GGGAGTCA	-0.126
AGGACTAG	-0.0577
CACTCCTG	-0.0764
CGTGGGTC	-0.162
CTTCCGAA	0.233
GCCGGACA	0.273
CTCCGGAG	0.487

Reference: the supplement of paper PMC3334620
